From the supplement of paper PMC11732987, “Enantioselective OTUD7B fragment discovery through chemoproteomics screening and high-throughput optimisation” (Communications Chemistry, 2025)

Legend:
Test in all cases: log2 ratio of Biotin-Ahx-Ub-VS probe labelling (fragment/DMSO); higher = less target engagement (more negative = stronger competition), active = hit call of the paper (q ≤ 0.05, log2 ratio ≤ -1)
Conditions in all cases: compound concentration: 200 uM; treatment time: 3 h
USP34 = USP34 (UniProt Q70CQ2)
Procedure, shortened: (§1)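 Triplicate samples of HEK293T lysate, 495 µg each, received fragment at 200 µM or vehicle for 3 h, followed by Biotin-Ahx-Ub-VS (0.5 µM final) for 1 h. After NeutrAvidin enrichment of labelled DUBs and LysC/trypsin digestion, peptides were run by diaPASEF LC-MS/MS. The values are average log2 fragment/vehicle ratios from global-median-normalised Spectronaut label-free quantities, tested by unpaired t-test on proteins having ≥2 unique peptides.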

USP36 = molecular target: T1, USP36 (UniProt Q9P275)
T1 sequence (whole entry): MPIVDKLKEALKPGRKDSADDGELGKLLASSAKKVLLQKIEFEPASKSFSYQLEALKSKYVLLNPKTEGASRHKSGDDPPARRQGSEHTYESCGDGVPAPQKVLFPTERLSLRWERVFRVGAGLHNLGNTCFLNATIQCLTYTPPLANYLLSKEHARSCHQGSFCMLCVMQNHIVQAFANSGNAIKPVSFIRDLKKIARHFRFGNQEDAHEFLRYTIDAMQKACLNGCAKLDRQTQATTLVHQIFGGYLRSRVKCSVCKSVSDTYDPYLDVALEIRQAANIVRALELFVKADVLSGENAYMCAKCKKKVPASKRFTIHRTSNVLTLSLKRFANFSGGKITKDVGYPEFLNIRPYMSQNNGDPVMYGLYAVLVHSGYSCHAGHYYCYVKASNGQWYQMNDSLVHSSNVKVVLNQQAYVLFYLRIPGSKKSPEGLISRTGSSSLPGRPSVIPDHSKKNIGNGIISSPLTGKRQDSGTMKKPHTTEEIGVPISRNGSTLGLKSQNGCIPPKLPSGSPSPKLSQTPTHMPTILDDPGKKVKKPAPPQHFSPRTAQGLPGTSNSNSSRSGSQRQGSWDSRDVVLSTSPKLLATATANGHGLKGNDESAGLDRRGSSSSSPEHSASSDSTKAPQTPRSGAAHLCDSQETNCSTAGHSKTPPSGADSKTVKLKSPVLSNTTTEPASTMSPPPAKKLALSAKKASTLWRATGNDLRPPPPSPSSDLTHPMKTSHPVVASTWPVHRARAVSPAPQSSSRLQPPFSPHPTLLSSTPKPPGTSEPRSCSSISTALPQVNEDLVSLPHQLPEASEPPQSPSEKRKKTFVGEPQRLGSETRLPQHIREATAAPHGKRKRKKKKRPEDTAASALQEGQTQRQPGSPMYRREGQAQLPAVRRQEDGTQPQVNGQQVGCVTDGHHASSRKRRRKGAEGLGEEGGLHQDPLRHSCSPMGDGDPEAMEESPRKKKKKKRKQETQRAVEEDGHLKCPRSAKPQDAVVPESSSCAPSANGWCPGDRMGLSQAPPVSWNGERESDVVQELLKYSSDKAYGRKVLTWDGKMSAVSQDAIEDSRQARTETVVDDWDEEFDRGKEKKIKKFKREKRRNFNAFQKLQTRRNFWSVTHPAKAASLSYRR
Procedure, shortened: as §1

USP38 = molecular target: T2, USP38 (UniProt Q8NB14)
T2 sequence (whole entry): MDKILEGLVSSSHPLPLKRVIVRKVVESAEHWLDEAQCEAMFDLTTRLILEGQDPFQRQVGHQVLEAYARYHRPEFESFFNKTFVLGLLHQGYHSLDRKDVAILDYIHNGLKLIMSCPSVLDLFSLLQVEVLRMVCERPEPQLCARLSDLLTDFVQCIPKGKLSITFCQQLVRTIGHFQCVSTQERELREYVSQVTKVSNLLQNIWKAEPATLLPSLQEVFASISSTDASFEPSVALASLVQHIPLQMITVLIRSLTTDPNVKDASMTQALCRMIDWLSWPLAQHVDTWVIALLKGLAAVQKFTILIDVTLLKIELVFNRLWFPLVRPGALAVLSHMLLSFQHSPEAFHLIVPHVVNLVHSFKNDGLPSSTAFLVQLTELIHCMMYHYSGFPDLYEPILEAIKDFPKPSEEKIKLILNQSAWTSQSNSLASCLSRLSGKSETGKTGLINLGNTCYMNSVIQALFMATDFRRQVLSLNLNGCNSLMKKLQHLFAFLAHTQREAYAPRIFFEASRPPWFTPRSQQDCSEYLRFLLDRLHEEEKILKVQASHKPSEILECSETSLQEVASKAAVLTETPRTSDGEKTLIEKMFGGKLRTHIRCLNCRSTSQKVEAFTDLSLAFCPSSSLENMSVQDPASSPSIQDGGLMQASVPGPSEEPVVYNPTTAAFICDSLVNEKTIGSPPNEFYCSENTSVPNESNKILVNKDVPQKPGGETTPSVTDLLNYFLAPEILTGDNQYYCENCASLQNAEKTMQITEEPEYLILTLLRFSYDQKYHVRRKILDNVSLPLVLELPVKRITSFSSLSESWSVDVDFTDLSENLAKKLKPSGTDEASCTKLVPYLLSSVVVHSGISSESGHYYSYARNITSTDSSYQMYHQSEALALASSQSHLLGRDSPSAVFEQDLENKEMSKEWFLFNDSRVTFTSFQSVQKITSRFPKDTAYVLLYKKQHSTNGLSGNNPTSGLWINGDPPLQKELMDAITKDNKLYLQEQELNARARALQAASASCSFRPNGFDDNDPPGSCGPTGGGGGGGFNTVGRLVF
Procedure, shortened: as §1

USP39 = molecular target: T3, USP39 (UniProt Q53GS9)
T3 sequence (whole entry): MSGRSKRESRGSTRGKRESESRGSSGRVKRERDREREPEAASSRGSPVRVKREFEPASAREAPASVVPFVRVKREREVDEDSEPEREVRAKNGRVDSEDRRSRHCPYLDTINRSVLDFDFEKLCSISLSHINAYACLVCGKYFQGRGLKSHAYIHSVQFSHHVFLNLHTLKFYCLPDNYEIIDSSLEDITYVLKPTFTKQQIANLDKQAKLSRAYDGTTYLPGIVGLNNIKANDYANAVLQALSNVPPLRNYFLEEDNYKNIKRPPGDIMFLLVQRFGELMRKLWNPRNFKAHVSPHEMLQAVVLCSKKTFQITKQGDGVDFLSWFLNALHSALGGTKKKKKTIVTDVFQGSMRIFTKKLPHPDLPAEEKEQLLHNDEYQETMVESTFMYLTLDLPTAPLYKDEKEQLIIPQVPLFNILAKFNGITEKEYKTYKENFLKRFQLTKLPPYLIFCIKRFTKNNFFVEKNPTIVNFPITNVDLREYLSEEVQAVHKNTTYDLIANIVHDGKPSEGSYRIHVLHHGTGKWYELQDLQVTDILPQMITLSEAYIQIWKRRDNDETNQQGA
Procedure, shortened: as §1

USP4 = molecular target: T4, USP4 (UniProt Q13107)
T4 sequence (whole entry): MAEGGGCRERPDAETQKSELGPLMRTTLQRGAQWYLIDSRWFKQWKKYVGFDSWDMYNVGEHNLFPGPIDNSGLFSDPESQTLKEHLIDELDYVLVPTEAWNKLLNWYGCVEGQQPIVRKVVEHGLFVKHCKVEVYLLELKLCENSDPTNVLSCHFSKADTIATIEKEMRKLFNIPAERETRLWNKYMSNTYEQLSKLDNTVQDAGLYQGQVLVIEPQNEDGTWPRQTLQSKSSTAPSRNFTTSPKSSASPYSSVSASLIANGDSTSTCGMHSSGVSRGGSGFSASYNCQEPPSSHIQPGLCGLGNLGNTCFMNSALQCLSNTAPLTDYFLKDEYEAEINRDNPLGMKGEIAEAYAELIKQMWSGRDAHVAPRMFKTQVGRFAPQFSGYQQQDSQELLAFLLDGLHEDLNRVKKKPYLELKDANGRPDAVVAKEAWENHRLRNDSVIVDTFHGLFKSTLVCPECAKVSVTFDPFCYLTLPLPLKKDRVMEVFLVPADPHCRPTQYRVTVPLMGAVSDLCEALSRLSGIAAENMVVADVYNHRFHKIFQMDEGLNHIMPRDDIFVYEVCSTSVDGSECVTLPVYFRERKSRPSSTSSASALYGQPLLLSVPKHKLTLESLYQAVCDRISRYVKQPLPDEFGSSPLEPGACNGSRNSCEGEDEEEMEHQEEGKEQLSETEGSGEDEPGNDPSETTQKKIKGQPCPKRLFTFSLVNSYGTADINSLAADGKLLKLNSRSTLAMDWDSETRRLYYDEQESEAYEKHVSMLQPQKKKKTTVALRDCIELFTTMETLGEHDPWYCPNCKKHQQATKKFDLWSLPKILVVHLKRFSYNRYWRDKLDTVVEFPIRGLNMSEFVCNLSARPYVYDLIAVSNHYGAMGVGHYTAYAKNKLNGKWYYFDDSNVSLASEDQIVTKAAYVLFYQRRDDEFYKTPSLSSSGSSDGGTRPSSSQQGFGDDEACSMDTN
Procedure, shortened: as §1

Measured: log2 ratio of Biotin-Ahx-Ub-VS probe labelling

Chain of USP34 (Q70CQ2 whole entry, the tested form may be a part): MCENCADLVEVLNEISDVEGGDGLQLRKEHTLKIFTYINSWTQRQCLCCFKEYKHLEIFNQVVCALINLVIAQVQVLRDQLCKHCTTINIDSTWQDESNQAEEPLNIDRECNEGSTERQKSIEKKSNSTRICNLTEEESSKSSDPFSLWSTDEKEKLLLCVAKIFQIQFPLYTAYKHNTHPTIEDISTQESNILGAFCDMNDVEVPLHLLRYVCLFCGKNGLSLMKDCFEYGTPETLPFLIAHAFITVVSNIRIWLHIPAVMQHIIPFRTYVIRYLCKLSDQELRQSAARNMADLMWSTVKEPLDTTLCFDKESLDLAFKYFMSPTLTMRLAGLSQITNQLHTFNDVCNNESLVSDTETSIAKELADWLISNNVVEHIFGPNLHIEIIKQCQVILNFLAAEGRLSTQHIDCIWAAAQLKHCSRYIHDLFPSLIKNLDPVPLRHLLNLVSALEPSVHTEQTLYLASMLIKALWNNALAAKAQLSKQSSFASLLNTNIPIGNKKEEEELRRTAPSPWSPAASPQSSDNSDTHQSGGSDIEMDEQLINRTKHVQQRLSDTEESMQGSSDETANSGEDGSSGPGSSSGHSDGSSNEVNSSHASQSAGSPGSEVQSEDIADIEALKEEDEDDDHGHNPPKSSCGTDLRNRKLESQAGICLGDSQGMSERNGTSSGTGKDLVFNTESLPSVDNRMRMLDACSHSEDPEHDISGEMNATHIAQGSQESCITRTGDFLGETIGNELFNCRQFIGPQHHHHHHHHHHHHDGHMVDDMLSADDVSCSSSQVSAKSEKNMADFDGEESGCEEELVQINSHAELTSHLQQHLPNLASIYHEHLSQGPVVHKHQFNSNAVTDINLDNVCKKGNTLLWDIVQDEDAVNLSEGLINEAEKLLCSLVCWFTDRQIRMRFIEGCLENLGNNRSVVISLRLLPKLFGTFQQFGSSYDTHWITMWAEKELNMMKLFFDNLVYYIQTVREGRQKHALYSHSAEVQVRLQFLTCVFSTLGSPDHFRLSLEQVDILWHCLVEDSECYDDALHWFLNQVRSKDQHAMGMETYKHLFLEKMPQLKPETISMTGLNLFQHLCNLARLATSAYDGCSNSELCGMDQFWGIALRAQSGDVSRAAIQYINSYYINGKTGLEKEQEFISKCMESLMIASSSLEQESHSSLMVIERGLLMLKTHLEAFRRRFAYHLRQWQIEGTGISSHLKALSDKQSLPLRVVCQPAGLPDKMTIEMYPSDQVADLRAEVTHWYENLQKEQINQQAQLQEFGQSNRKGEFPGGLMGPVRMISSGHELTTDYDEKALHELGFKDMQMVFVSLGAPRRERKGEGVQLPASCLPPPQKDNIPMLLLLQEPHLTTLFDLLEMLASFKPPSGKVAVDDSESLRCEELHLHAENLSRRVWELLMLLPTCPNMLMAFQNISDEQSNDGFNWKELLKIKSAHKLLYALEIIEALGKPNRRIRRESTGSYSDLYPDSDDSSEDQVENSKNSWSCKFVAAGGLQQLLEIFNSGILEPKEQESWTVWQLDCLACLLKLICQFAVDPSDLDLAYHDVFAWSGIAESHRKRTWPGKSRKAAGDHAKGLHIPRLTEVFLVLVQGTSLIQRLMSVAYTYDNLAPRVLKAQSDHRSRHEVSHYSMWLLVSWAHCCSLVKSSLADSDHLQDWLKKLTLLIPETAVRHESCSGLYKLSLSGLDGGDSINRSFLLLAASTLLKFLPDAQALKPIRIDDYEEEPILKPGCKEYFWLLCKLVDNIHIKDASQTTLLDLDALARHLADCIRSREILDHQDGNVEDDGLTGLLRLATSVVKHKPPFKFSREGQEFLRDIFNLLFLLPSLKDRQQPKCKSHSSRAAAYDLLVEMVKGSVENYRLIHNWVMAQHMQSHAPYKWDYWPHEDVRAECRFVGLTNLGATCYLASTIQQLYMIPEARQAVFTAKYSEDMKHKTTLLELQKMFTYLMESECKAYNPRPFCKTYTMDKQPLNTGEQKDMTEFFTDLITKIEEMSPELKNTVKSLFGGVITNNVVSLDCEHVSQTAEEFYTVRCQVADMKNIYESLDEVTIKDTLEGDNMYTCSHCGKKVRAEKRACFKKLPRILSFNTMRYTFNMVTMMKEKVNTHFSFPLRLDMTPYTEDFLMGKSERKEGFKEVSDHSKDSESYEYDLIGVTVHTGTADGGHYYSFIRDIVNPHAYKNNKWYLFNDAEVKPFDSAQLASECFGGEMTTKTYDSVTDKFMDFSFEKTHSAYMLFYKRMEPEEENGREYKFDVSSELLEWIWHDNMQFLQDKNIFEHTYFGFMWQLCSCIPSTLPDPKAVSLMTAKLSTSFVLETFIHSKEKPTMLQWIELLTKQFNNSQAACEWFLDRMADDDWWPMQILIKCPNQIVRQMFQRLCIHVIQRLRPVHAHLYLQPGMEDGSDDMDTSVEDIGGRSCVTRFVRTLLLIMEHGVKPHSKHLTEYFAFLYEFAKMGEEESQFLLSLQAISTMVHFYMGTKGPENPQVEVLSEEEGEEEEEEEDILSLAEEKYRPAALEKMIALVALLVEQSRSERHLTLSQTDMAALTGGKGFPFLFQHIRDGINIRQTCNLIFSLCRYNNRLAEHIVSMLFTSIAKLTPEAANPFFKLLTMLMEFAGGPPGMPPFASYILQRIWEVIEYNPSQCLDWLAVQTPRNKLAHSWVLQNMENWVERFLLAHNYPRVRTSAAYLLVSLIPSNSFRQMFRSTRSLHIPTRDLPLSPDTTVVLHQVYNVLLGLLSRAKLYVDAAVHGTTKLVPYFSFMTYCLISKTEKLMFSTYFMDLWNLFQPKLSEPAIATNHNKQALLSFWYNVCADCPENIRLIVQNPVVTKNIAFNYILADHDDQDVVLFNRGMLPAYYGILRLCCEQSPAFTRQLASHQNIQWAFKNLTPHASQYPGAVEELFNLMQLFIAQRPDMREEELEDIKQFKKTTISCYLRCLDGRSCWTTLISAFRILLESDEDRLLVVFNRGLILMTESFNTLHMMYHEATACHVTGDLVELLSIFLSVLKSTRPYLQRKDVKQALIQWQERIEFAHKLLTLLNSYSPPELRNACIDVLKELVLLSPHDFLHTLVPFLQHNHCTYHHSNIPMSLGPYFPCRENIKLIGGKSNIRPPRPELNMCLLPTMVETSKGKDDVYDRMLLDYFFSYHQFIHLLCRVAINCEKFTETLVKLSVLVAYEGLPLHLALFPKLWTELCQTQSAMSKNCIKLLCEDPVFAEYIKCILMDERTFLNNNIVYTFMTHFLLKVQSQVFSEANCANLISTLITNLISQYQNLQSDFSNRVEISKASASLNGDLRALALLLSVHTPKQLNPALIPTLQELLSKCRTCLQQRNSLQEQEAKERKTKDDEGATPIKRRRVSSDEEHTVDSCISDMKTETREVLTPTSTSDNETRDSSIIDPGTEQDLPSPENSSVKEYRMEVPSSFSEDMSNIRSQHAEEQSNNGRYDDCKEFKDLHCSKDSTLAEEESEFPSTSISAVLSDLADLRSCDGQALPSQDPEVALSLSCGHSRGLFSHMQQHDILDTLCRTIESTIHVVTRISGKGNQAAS

CCN(C(=O)CCl)C1CCCCC1
inactive: USP34 -0.106 | USP36 -0.191 | USP38 0.143 | USP39 0.059 | USP4 0.182
